Results on 27 sequences are retold here after publication PMC7862700, “An all-to-all approach to the identification of sequence-specific readers for epigenetic DNA modifications on cytosine”.

Common to all, as to assay: DAPPL (digital affinity profiling via proximity ligation, sequencing); 10 mM Tris-HCl pH 7.5, 50 mM NaCl, 1 mM DTT, 4% glycerol, room temperature, 30 min; GST-TFs on glutathione beads, 16-mer random dsDNA library, 0.1% formaldehyde crosslink after washing; high values mean tight binding
The target in one experiment is T1, FLI1 (Homo sapiens, UniProt Q01543 1-452).
T1 sequence: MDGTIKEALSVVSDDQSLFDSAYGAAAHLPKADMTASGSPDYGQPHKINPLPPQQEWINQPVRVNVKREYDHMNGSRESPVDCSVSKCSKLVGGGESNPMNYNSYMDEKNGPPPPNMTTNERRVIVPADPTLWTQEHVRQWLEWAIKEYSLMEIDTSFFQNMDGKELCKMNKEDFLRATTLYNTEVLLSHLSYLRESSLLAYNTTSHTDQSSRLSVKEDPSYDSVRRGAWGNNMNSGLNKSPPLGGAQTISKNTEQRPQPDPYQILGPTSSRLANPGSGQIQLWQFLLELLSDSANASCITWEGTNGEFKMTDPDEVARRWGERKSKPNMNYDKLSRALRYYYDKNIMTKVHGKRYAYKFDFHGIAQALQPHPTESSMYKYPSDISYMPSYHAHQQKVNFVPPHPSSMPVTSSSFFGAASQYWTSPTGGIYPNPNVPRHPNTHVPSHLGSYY
The following applies: protein: recombinant; tags: N-terminal GST; dsDNA, one strand shown. The gist of the method:
(§1)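 Beads coated with glutathione captured GST-fused human transcription factors that had been expressed in yeast, and the factors were then given DNA barcodes and pooled with a tag-only sample. The pools were incubated with 200 nmole of a random double-stranded 16-mer DNA library in Tris/NaCl/DTT/glycerol buffer for 30 min at room temperature, washed, crosslinked with 0.1% formaldehyde and proximity-ligated with BsaI/T4 ligase at 37 °C for 1 h. PCR amplification and Illumina NextSeq500 sequencing came last. Binding signal is each hexamer's read frequency for a factor divided by its frequency for the tag-only sample.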

For a further experiment, the target named is T2, ELK3 (Homo sapiens, UniProt P41970 1-407).
T2 sequence: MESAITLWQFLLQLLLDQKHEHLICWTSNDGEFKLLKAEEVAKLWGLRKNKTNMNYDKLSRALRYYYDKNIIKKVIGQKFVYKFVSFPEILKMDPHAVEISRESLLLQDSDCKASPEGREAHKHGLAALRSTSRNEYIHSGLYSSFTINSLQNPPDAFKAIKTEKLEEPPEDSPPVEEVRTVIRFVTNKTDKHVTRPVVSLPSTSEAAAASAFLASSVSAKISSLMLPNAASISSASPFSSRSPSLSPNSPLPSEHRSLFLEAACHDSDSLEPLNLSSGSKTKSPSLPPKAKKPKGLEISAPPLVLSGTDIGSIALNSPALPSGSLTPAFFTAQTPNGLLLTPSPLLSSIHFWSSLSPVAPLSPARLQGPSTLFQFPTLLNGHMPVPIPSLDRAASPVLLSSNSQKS
The following applies: protein: recombinant; tags: N-terminal GST; dsDNA, one strand shown. The gist of the method: as §1

The target in the next experiment is T3, ELF5 (Homo sapiens, UniProt Q9UKW6-2 1-255).
T3 sequence: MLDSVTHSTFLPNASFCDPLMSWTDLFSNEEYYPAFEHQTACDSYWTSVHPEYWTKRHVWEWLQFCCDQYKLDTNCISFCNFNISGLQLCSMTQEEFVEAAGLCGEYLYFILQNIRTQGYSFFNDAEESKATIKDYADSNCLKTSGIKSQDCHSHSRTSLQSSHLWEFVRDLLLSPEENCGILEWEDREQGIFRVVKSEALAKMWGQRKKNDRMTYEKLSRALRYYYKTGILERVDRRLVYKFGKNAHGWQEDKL
The following applies: protein: recombinant; tags: N-terminal GST; dsDNA, one strand shown. The gist of the method:
as §1

Another experiment has as its target SPI1 (Homo sapiens, UniProt P17947 1-270). The following applies: protein: recombinant; tags: N-terminal GST; dsDNA, one strand shown. The gist of the method: as §1
A further experiment concerns the target HSF1 (Homo sapiens, UniProt Q00613 1-529). The following applies: protein: recombinant; tags: N-terminal GST; chain copies: 3; dsDNA, one strand shown. The gist of the method:
as §1

The next experiment deals with T4, SPIC (Homo sapiens, UniProt Q8N5J4 1-248).
T4 sequence: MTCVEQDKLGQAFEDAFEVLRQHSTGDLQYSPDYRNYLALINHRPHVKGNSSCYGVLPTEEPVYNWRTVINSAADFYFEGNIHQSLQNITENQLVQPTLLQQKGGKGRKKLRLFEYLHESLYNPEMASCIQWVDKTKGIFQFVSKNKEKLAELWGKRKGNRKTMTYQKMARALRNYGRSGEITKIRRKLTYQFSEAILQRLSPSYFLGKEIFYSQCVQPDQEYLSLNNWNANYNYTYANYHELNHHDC
The following applies: protein: recombinant; tags: N-terminal GST; dsDNA, one strand shown. Summed up: as §1

In a further experiment the target is CRX (Homo sapiens, UniProt O43186 1-299). The following applies: protein: recombinant; tags: N-terminal GST; dsDNA, one strand shown. Summed up: as §1
Chain of CRX (O43186 whole entry): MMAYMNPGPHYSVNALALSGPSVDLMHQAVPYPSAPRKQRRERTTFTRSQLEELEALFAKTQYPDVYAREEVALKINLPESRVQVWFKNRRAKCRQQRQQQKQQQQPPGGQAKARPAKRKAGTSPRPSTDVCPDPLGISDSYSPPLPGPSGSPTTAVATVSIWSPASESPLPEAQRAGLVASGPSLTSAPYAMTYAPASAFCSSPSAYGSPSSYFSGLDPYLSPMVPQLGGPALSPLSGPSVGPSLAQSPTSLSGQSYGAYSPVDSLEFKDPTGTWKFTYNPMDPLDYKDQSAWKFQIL

Chain of HSF1 (Q00613 whole entry): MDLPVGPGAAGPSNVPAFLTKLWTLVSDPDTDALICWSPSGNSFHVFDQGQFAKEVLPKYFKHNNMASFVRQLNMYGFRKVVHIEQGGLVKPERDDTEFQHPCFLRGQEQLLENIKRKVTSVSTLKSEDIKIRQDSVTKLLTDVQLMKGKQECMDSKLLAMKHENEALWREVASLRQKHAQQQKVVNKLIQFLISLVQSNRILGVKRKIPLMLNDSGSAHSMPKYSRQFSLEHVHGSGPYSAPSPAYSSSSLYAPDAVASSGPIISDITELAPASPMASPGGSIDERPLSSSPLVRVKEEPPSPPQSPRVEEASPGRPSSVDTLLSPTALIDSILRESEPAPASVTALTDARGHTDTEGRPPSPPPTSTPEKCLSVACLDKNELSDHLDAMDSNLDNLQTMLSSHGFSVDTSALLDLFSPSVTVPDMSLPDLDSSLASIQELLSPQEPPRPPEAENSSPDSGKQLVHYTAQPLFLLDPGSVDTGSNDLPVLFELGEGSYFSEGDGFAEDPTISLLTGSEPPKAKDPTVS

With TCAGTT, the binding signal in the experiment with FLI1 was 1.02 fold enrichment (6-mer frequency, TF over GST control); with ELK3 it was 1.09 fold enrichment (6-mer frequency, TF over GST control).

On to CGCGTA, for which the binding signal with FLI1 is 1.07 fold enrichment (6-mer frequency, TF over GST control).

For the sequence CGCACG, the binding signal was 1.1 fold enrichment (6-mer frequency, TF over GST control) with FLI1; 1.02 fold enrichment (6-mer frequency, TF over GST control) with ELK3; 1.02 fold enrichment (6-mer frequency, TF over GST control) in the experiment with ELF5.

For the sequence CGTCCA, the binding signal with FLI1 was 1.13 fold enrichment (6-mer frequency, TF over GST control); with SPI1, 1.03 fold enrichment (6-mer frequency, TF over GST control); with ELK3, 1.13 fold enrichment (6-mer frequency, TF over GST control).

On to CACCGG, for which the binding signal is 1.11 fold enrichment (6-mer frequency, TF over GST control) with FLI1; 1.08 fold enrichment (6-mer frequency, TF over GST control) with SPI1; 1.16 fold enrichment (6-mer frequency, TF over GST control) with ELK3; 1.03 fold enrichment (6-mer frequency, TF over GST control) with ELF5.

As to TGGGCA, the binding signal in the experiment with FLI1 was 1.05 fold enrichment (6-mer frequency, TF over GST control); in the experiment with SPI1, 1.08 fold enrichment (6-mer frequency, TF over GST control); with ELK3, 1.19 fold enrichment (6-mer frequency, TF over GST control).

Take CGACTG: the binding signal with SPI1 is 1.04 fold enrichment (6-mer frequency, TF over GST control); with ELK3, 1.02 fold enrichment (6-mer frequency, TF over GST control); with HSF1, 1.02 fold enrichment (6-mer frequency, TF over GST control); with SPIC, 1 fold enrichment (6-mer frequency, TF over GST control); with ELF5, 1.04 fold enrichment (6-mer frequency, TF over GST control).

For CATTAA, the binding signal in the experiment with SPI1 is 1.04 fold enrichment (6-mer frequency, TF over GST control); with HSF1, 1.36 fold enrichment (6-mer frequency, TF over GST control); with SPIC, 1.08 fold enrichment (6-mer frequency, TF over GST control); in the experiment with CRX it was 1.92 fold enrichment (6-mer frequency, TF over GST control).

Regarding TGAAAT, the binding signal with SPI1 is 1.02 fold enrichment (6-mer frequency, TF over GST control); with HSF1, 1.02 fold enrichment (6-mer frequency, TF over GST control); with SPIC, 1.01 fold enrichment (6-mer frequency, TF over GST control); with CRX it was 1.03 fold enrichment (6-mer frequency, TF over GST control).

On to CGAAGG, for which the binding signal with HSF1 is 1.31 fold enrichment (6-mer frequency, TF over GST control); in the experiment with SPIC, 1.08 fold enrichment (6-mer frequency, TF over GST control).

Turning to AGCAAA, the binding signal in the experiment with SPI1 is 1.04 fold enrichment (6-mer frequency, TF over GST control); with ELK3 it was 1.04 fold enrichment (6-mer frequency, TF over GST control); with HSF1, 1.18 fold enrichment (6-mer frequency, TF over GST control); with CRX, 1.05 fold enrichment (6-mer frequency, TF over GST control); in the experiment with ELF5 it was 1 fold enrichment (6-mer frequency, TF over GST control).

Regarding TAGCGT, the binding signal with HSF1 is 1.04 fold enrichment (6-mer frequency, TF over GST control); with SPIC, 1.02 fold enrichment (6-mer frequency, TF over GST control); with CRX, 1.15 fold enrichment (6-mer frequency, TF over GST control).

ACAAGA: the binding signal with HSF1 was 1 fold enrichment (6-mer frequency, TF over GST control); with SPIC, 1.06 fold enrichment (6-mer frequency, TF over GST control).

Regarding CGGTTA, the binding signal with FLI1 was 1.05 fold enrichment (6-mer frequency, TF over GST control); in the experiment with SPI1, 1 fold enrichment (6-mer frequency, TF over GST control); with ELK3 it was 1 fold enrichment (6-mer frequency, TF over GST control); with ELF5 it was 1.07 fold enrichment (6-mer frequency, TF over GST control).

As for TGGGAA, the binding signal with SPI1 is 1.21 fold enrichment (6-mer frequency, TF over GST control); with ELK3, 1 fold enrichment (6-mer frequency, TF over GST control); with HSF1, 1.05 fold enrichment (6-mer frequency, TF over GST control); with SPIC it was 1.03 fold enrichment (6-mer frequency, TF over GST control); with ELF5, 1.15 fold enrichment (6-mer frequency, TF over GST control).

As for GCGTCT, the binding signal is 1.04 fold enrichment (6-mer frequency, TF over GST control) with SPI1; 1.13 fold enrichment (6-mer frequency, TF over GST control) with ELK3; 1.01 fold enrichment (6-mer frequency, TF over GST control) with HSF1; 1.11 fold enrichment (6-mer frequency, TF over GST control) in the experiment with SPIC; 1.08 fold enrichment (6-mer frequency, TF over GST control) in the experiment with ELF5.

GAGCTT: the binding signal in the experiment with ELK3 was 1.02 fold enrichment (6-mer frequency, TF over GST control); with HSF1 it was 1.2 fold enrichment (6-mer frequency, TF over GST control); with SPIC, 1.09 fold enrichment (6-mer frequency, TF over GST control); in the experiment with CRX it was 1.43 fold enrichment (6-mer frequency, TF over GST control).

Take AGCGAT: the binding signal was 1.07 fold enrichment (6-mer frequency, TF over GST control) with SPI1; 1.23 fold enrichment (6-mer frequency, TF over GST control) in the experiment with ELK3; 1.1 fold enrichment (6-mer frequency, TF over GST control) with HSF1; 1.11 fold enrichment (6-mer frequency, TF over GST control) in the experiment with SPIC; 1.29 fold enrichment (6-mer frequency, TF over GST control) in the experiment with CRX.

As for AGAGCT, the binding signal was 1.01 fold enrichment (6-mer frequency, TF over GST control) in the experiment with SPI1; 1.05 fold enrichment (6-mer frequency, TF over GST control) with HSF1; 1.04 fold enrichment (6-mer frequency, TF over GST control) with SPIC; 1.14 fold enrichment (6-mer frequency, TF over GST control) with CRX.

For CCCCTA, the binding signal with SPI1 is 1.08 fold enrichment (6-mer frequency, TF over GST control); with ELK3, 1.38 fold enrichment (6-mer frequency, TF over GST control); in the experiment with HSF1, 1.02 fold enrichment (6-mer frequency, TF over GST control); with SPIC, 1.25 fold enrichment (6-mer frequency, TF over GST control); with CRX, 1.15 fold enrichment (6-mer frequency, TF over GST control); with ELF5 it was 1.1 fold enrichment (6-mer frequency, TF over GST control).

With CGTAAA, the binding signal with SPI1 is 1.09 fold enrichment (6-mer frequency, TF over GST control); with ELK3, 1.17 fold enrichment (6-mer frequency, TF over GST control); with HSF1 it was 1.17 fold enrichment (6-mer frequency, TF over GST control); with SPIC, 1.09 fold enrichment (6-mer frequency, TF over GST control); with CRX, 1.15 fold enrichment (6-mer frequency, TF over GST control); in the experiment with ELF5, 1.14 fold enrichment (6-mer frequency, TF over GST control).

As for GGTAAA, the binding signal with SPI1 was 1.04 fold enrichment (6-mer frequency, TF over GST control); in the experiment with ELK3, 1.04 fold enrichment (6-mer frequency, TF over GST control); with HSF1, 1.04 fold enrichment (6-mer frequency, TF over GST control); with CRX, 1.07 fold enrichment (6-mer frequency, TF over GST control); with ELF5, 1.1 fold enrichment (6-mer frequency, TF over GST control).

With GACTTA, the binding signal was 1.34 fold enrichment (6-mer frequency, TF over GST control) with HSF1; 1.08 fold enrichment (6-mer frequency, TF over GST control) in the experiment with SPIC; 1.93 fold enrichment (6-mer frequency, TF over GST control) with CRX.

For AGAAGT, the binding signal in the experiment with SPI1 was 1.24 fold enrichment (6-mer frequency, TF over GST control); in the experiment with ELK3 it was 1.11 fold enrichment (6-mer frequency, TF over GST control); in the experiment with HSF1 it was 1.45 fold enrichment (6-mer frequency, TF over GST control); with SPIC, 1.19 fold enrichment (6-mer frequency, TF over GST control); with ELF5 it was 1.1 fold enrichment (6-mer frequency, TF over GST control).

Turning to TAGGAT, the binding signal with ELK3 was 1.03 fold enrichment (6-mer frequency, TF over GST control); with HSF1 it was 1.35 fold enrichment (6-mer frequency, TF over GST control); with SPIC it was 1.06 fold enrichment (6-mer frequency, TF over GST control); in the experiment with CRX it was 1.81 fold enrichment (6-mer frequency, TF over GST control); with ELF5 it was 1.06 fold enrichment (6-mer frequency, TF over GST control).

Regarding CGAACG, the binding signal is 1.2 fold enrichment (6-mer frequency, TF over GST control) with HSF1 and 1.11 fold enrichment (6-mer frequency, TF over GST control) with SPIC.

In the case of ATAATG, the binding signal with SPI1 is 1.07 fold enrichment (6-mer frequency, TF over GST control); with ELK3, 1.22 fold enrichment (6-mer frequency, TF over GST control); with HSF1 it was 1.25 fold enrichment (6-mer frequency, TF over GST control); in the experiment with SPIC, 1.21 fold enrichment (6-mer frequency, TF over GST control); with CRX, 1.52 fold enrichment (6-mer frequency, TF over GST control); with ELF5, 1.07 fold enrichment (6-mer frequency, TF over GST control).
